# Publication PMC7862700, “An all-to-all approach to the identification of sequence-specific readers for epigenetic DNA modifications on cytosine”
# Key:
# Test in all cases: DAPPL (digital affinity profiling via proximity ligation, sequencing); 10 mM Tris-HCl pH 7.5, 50 mM NaCl, 1 mM DTT, 4% glycerol, room temperature, 30 min; GST-TFs on glutathione beads, 16-mer random dsDNA library, 0.1% formaldehyde crosslink after washing; high values mean tight binding
# Conditions in all cases: protein: recombinant; tags: N-terminal GST; dsDNA, one strand shown
# [1] = molecular target: T1, FEV (Homo sapiens, UniProt Q99581 1-238)
# T1 sequence: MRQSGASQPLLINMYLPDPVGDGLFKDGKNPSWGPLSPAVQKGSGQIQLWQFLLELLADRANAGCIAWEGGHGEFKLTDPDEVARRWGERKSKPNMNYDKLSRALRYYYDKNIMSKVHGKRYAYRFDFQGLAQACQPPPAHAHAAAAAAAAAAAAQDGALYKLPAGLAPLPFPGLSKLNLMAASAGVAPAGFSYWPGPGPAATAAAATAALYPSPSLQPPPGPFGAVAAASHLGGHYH
# In short: (§1)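 In yeast, human transcription factors were expressed with a GST fusion, then pulled down on glutathione beads and given DNA barcodes. Pooled with a tag-only sample, they were exposed to 200 nmole of a 16-mer random double-stranded DNA library (Tris/NaCl/DTT/glycerol buffer, room temperature, 30 min), washed, crosslinked with 0.1% formaldehyde, proximity-ligated using BsaI/T4 ligase for 1 h at 37 °C, PCR-amplified and read on an Illumina NextSeq500. Each hexamer's frequency of reads for a factor, divided by the matching frequency for the tag-only sample, gives the binding signal.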
# [2] = molecular target: ETV5 (Homo sapiens, UniProt P41161 1-510)
# In short: as §1
# [3] = molecular target: T2, SPIC (Homo sapiens, UniProt Q8N5J4 1-248)
# T2 sequence: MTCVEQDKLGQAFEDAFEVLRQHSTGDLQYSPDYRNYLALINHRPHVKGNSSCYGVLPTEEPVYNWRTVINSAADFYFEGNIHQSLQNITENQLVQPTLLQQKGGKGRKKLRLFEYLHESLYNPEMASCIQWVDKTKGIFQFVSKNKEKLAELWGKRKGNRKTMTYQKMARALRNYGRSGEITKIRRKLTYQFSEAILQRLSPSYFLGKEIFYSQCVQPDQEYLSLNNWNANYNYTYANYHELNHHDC
# In short: as §1
# [4] = molecular target: ELF4 (Homo sapiens, UniProt Q99607 1-663)
# In short: as §1
# [5] = molecular target: T3, ELK4 (Homo sapiens, UniProt P28324-2 1-405)
# T3 sequence: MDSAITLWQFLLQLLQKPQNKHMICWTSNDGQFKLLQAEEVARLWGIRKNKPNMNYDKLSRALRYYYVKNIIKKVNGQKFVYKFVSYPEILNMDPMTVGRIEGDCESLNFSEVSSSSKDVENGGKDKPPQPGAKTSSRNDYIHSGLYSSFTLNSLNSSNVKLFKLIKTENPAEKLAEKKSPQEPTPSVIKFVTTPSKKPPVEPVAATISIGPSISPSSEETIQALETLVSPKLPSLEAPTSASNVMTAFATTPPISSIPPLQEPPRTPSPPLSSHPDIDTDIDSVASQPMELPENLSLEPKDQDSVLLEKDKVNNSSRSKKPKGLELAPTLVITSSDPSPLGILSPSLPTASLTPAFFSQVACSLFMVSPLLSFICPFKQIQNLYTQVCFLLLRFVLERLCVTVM
# In short: as §1
# [6] = molecular target: T4, ELF3 (Homo sapiens, UniProt P78545 1-371)
# T4 sequence: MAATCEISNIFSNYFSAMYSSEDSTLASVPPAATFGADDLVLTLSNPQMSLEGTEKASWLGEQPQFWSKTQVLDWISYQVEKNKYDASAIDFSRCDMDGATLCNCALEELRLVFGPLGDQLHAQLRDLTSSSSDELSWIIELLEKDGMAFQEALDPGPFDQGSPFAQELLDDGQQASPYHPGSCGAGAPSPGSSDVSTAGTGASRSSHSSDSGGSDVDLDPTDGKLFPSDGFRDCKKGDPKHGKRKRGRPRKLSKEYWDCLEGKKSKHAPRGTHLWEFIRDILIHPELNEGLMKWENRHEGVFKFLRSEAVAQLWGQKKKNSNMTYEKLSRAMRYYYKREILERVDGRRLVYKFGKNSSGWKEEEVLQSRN
# In short: as §1
# [7] = molecular target: ETV1 (Homo sapiens, UniProt P50549 1-477)
# In short: as §1
# [8] = molecular target: T5, ERF (Homo sapiens, UniProt P50548 1-548)
# T5 sequence: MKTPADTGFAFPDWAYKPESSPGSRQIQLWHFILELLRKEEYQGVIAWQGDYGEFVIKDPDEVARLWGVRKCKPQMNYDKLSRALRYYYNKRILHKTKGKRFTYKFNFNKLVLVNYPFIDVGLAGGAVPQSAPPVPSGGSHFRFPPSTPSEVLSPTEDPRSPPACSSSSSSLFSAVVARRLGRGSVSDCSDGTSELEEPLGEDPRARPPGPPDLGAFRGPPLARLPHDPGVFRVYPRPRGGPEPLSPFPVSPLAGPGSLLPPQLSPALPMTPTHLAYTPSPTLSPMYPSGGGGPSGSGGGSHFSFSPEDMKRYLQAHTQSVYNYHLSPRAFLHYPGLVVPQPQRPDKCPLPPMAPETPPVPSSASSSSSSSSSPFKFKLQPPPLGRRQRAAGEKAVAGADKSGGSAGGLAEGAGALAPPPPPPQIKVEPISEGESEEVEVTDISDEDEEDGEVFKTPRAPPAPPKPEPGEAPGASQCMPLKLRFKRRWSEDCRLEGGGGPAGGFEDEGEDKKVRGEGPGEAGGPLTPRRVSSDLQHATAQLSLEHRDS
# In short: as §1
# [9] = molecular target: T6, ETV3L (Homo sapiens, UniProt Q6ZN32 1-361)
# T6 sequence: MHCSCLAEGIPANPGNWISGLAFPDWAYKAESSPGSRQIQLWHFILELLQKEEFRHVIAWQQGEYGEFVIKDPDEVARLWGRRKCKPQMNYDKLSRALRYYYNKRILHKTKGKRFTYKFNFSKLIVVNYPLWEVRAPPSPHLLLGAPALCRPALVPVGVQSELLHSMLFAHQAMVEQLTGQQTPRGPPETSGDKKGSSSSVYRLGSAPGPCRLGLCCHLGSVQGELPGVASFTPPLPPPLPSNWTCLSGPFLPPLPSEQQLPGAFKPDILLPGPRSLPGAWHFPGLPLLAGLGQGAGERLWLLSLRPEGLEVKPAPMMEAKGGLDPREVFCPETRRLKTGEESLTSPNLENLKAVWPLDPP
# In short: as §1
# [10] = molecular target: T7, ETS2 (Homo sapiens, UniProt P15036 1-469)
# T7 sequence: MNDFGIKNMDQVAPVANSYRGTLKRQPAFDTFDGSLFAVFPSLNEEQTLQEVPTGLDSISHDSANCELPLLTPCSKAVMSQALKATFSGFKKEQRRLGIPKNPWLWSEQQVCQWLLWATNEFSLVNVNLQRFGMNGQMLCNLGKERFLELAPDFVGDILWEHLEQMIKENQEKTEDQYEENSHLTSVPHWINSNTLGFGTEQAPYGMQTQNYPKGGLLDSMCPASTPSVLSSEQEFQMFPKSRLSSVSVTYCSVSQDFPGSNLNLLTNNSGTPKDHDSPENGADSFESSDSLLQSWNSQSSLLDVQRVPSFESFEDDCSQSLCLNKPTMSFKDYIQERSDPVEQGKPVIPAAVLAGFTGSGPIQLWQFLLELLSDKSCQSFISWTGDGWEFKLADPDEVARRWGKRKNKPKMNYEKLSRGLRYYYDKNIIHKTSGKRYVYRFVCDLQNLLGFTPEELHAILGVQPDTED
# In short: as §1
# [11] = molecular target: T8, SPDEF (Homo sapiens, UniProt O95238 1-335)
# T8 sequence: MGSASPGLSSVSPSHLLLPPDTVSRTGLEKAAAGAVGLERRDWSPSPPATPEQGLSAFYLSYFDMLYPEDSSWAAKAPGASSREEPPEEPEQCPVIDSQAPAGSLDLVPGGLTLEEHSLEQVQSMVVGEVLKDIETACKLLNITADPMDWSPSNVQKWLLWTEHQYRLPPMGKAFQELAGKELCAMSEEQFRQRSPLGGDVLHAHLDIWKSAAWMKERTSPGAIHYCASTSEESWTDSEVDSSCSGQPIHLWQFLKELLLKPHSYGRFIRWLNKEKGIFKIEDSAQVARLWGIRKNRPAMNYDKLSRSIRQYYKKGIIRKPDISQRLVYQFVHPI
# In short: as §1
# [12] = molecular target: T9, ETV7 (Homo sapiens, UniProt Q9Y603 1-341)
# T9 sequence: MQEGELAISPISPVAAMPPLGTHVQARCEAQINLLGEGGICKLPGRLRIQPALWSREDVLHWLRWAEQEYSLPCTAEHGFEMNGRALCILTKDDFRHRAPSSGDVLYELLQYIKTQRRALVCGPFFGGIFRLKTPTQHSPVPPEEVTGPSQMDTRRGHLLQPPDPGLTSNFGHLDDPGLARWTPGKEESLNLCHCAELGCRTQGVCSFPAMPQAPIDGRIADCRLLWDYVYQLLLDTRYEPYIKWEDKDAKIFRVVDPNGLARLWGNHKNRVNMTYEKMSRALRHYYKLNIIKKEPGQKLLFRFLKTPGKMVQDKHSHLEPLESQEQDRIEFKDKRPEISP
# In short: as §1
# [13] = molecular target: T10, ELF5 (Homo sapiens, UniProt Q9UKW6-2 1-255)
# T10 sequence: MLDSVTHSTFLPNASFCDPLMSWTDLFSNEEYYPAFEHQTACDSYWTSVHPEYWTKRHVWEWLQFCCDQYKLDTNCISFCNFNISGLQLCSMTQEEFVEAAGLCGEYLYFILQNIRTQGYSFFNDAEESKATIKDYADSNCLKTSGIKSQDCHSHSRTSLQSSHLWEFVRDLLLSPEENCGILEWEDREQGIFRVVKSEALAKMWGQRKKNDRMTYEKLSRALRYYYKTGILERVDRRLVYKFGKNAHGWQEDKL
# In short: as §1
# [14] = molecular target: T11, ETV3 (Homo sapiens, UniProt P41162-2 1-143)
# T11 sequence: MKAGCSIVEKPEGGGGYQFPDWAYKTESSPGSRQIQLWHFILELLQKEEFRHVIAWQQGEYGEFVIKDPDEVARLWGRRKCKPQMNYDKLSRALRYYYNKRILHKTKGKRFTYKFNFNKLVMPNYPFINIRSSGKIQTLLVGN
# In short: as §1
# [15] = molecular target: ETV6 (Homo sapiens, UniProt P41212 1-452)
# In short: as §1
# [16] = molecular target: T12, ETV2 (Homo sapiens, UniProt O00321 1-342)
# T12 sequence: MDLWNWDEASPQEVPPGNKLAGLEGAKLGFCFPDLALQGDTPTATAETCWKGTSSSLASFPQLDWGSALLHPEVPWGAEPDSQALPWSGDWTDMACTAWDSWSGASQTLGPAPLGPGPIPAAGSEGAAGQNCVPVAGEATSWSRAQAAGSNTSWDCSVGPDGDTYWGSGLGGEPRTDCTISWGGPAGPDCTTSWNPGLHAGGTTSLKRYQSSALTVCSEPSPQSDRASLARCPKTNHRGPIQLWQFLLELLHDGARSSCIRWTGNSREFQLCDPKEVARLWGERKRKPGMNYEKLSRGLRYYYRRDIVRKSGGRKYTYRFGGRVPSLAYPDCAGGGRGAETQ
# In short: as §1
# [17] = molecular target: CRX (Homo sapiens, UniProt O43186 1-299)
# In short: as §1
# Chain of ETV6 (P41212 whole entry): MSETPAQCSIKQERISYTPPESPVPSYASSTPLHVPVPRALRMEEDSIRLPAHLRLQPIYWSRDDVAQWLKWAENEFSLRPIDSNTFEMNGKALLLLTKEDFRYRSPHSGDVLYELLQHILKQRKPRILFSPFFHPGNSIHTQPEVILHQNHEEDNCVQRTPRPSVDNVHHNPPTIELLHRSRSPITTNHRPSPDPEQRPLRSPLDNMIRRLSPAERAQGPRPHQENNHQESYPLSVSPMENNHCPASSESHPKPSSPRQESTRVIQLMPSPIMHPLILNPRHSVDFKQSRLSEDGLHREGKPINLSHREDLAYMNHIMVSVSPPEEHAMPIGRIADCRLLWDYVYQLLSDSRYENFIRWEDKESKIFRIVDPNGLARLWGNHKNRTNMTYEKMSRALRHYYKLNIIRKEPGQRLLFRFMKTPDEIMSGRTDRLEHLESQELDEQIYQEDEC
# Chain of ELF4 (Q99607 whole entry): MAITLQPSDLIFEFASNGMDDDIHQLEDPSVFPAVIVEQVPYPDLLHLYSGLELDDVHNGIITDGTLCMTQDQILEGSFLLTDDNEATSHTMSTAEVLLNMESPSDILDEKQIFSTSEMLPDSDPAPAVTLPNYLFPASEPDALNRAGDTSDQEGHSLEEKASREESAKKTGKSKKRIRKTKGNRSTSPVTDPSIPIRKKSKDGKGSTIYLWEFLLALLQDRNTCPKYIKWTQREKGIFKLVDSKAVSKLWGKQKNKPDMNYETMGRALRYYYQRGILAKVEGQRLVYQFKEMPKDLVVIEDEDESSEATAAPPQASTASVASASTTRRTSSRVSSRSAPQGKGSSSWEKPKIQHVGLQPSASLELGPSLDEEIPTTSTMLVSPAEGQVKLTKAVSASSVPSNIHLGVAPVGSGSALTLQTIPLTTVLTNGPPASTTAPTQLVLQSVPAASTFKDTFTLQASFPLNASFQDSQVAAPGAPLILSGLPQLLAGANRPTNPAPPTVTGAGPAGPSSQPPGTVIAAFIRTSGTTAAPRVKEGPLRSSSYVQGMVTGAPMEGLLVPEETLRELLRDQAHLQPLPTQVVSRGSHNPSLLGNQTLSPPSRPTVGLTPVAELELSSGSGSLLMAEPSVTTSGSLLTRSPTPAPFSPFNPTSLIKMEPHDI
# Chain of ETV5 (P41161 whole entry): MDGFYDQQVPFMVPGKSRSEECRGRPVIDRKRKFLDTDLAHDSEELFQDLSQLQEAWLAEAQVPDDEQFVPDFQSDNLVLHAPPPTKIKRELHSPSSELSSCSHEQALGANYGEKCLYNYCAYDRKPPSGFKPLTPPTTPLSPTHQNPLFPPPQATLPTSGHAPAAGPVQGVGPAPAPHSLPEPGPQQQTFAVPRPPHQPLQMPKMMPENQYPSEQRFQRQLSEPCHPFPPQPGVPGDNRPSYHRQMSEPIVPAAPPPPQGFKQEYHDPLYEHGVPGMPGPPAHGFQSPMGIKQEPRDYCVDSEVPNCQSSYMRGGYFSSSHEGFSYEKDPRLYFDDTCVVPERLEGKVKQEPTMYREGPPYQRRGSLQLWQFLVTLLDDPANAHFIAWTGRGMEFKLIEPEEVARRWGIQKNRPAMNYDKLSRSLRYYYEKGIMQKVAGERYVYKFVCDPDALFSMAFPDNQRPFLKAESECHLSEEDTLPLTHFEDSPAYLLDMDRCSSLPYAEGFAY
# Chain of CRX (O43186 whole entry): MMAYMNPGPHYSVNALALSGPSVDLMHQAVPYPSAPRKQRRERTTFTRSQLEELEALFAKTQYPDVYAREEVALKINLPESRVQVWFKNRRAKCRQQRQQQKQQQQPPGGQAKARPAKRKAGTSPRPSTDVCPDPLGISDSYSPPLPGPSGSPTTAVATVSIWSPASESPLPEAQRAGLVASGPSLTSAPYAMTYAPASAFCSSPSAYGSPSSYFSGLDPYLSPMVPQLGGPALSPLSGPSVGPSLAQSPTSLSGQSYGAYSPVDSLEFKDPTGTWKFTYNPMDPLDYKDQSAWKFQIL
# Chain of ETV1 (P50549 whole entry): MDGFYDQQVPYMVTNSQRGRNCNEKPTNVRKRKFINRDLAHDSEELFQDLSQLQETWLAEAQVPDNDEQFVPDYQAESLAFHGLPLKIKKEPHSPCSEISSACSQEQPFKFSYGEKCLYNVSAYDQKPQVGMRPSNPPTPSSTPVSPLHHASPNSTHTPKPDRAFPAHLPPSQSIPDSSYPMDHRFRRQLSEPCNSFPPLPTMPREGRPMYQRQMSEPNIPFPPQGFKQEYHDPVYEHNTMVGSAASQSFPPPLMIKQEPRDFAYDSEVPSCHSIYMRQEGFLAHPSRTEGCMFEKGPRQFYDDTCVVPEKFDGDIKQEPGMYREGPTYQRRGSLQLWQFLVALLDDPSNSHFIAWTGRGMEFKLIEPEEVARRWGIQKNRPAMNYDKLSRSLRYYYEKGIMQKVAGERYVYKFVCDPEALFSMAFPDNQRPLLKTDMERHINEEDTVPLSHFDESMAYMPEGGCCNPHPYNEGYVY
Sequence,binding signal [1],binding signal [2],binding signal [3],binding signal [4],binding signal [5],binding signal [6],binding signal [7],binding signal [8],binding signal [9],binding signal [10],binding signal [11],binding signal [12],binding signal [13],binding signal [14],binding signal [15],binding signal [16],binding signal [17]
GTACTC,"1.11 fold enrichment (6-mer frequency, TF over GST control)","1.19 fold enrichment (6-mer frequency, TF over GST control)","1.06 fold enrichment (6-mer frequency, TF over GST control)","1.12 fold enrichment (6-mer frequency, TF over GST control)","1.03 fold enrichment (6-mer frequency, TF over GST control)","1.07 fold enrichment (6-mer frequency, TF over GST control)","1.1 fold enrichment (6-mer frequency, TF over GST control)","1.06 fold enrichment (6-mer frequency, TF over GST control)","1.15 fold enrichment (6-mer frequency, TF over GST control)","1.13 fold enrichment (6-mer frequency, TF over GST control)","1.02 fold enrichment (6-mer frequency, TF over GST control)","1 fold enrichment (6-mer frequency, TF over GST control)","1.12 fold enrichment (6-mer frequency, TF over GST control)","1.11 fold enrichment (6-mer frequency, TF over GST control)","1.14 fold enrichment (6-mer frequency, TF over GST control)",,
TGCCTA,"1.05 fold enrichment (6-mer frequency, TF over GST control)","1 fold enrichment (6-mer frequency, TF over GST control)","1.18 fold enrichment (6-mer frequency, TF over GST control)","1.09 fold enrichment (6-mer frequency, TF over GST control)","1.24 fold enrichment (6-mer frequency, TF over GST control)",,,"1.09 fold enrichment (6-mer frequency, TF over GST control)","1.16 fold enrichment (6-mer frequency, TF over GST control)","1.16 fold enrichment (6-mer frequency, TF over GST control)","1.03 fold enrichment (6-mer frequency, TF over GST control)","1.01 fold enrichment (6-mer frequency, TF over GST control)","1 fold enrichment (6-mer frequency, TF over GST control)","1.07 fold enrichment (6-mer frequency, TF over GST control)","1.07 fold enrichment (6-mer frequency, TF over GST control)","1.17 fold enrichment (6-mer frequency, TF over GST control)","1.08 fold enrichment (6-mer frequency, TF over GST control)"
